High-throughput results as filed in PubChem.
TRHR agonist = agonists of human TRH receptor; activation, % at 2 µM; 360,000 compounds, 0.18% hits; TRHR cells, calcium flux fluo-8, FDSS agonist mode; AID 493084; P34981; also: 0% is about no effect
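Read-out: compound-evoked intracellular calcium rise in TRHR cells, fluo-8 dye, kinetic FDSS fluorescence at 1 s/cycle following a 10-cycle baseline. Cells cultured overnight before dye loading (30 min–1.5 h, RT).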
TRHR enhancer = TRH receptor (human) allosteric enhancement; P34981; 360,000 compounds, 0.66% hits; enhancement, % at 2 µM; TRHR cells, fluo-8 calcium fluorescence, EC20 TRH enhancement; AID 493056; in the data active = enhancement above about 30%; also: 0% is about no effect
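Enhancer read-out: after compound pinning and an initial kinetic agonist-mode read, an EC20 of TRH (10 nM final) was injected and fluo-8 calcium signal (Ex 480/Em 530) followed at 1 s/cycle for 100 cycles in TRHR-expressing cells.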
D1 agonist = human D1 receptor agonism. HEK293 T-REx D1 cells, calcium flux, agonist mode. activation, % at 2 µM. P21728. AID 504660. 360,000 compounds, 1% hits; also: 0% is about no effect
Target sequence (P21728 whole entry, looked up): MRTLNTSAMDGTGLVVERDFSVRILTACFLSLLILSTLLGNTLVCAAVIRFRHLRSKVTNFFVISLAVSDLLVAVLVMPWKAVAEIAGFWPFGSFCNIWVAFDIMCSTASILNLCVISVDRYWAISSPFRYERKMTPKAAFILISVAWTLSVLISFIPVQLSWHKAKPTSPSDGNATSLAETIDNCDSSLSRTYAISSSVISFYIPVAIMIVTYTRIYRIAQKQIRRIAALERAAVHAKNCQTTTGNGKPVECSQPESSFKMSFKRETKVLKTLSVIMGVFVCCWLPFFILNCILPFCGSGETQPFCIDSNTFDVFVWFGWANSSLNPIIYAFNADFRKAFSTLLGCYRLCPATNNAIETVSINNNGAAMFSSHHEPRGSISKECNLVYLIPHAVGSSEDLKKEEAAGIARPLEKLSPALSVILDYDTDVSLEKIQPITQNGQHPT
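Agonism was scored from calcium flux recorded over 180 s (1 read/s) after pintool compound addition, following a 10-cycle baseline. Cells were inducible force-coupled HEK293 TREx D1, plated overnight at 30 C and loaded with no-wash calcium dye.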
D1 potentiator = potentiators of human D1 dopamine receptor; potentiation, % at 10 µM; 360,000 compounds, 0.036% hits; HEK293 TREx D1 cells, calcium flux, dopamine EC20 potentiation; in the data active = potentiation above about 30%; also: 0% is about no effect
D1 antagonist = human D1 dopamine receptor antagonism; P21728; HEK293 TREx D1 cells, calcium flux, dopamine EC80; stronger effect = lower value; activity change, negative = inhibition, % at 10 µM; 360,000 compounds, 3.2% hits; AID 504652; in the data active = activity change below about -30%; also: % is scaled to controls: 0 for no effect and ±100 for the full control effect
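Cells carrying a force-coupled, tetracycline-inducible human D1 receptor report calcium flux. Each well gets a 10 s baseline, compound with 180 s monitoring, then an EC80 dopamine stimulus with a second 180 s kinetic read.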
* marks the source's active call; other numbers are inactive results; · = not tested or not shown; ! = not confirmed by another sample. A selection: hits, their analogues and other compounds. The true share with any hit is near 4.7%. Rule as the data show it, unless noted: active = activation above about 30%; inactive = the rest.

SMILES	TRHR agonist	TRHR enhancer	D1 agonist	D1 potentiator	D1 antagonist
CCN1CCN(c2ccc(S(=O)(=O)N3CCCCC3)cc2NC(=O)c2ccc(C)o2)CC1	-0.5	3.5	0.3	1.9	-47.9*
O=C(CSc1nc(=O)n(CCCN2CCOCC2)c2c1CCC2)Nc1ccccc1F	0.8	-2.0	3.4	-0.3	-2.6
O=C(NC(=S)Nc1ccc(F)c([N+](=O)[O-])c1)c1ccccc1F	-1.5	-0.2	-3.2	5.8	-0.7
CCCCN1CC(O)=C(c2nc(-c3ccc(Cl)cc3)cs2)C1=N	0.4	2.0	3.5	-1.9	21.3
CNC(=O)CCCN1C(=O)c2cccnc2Sc2ccccc21	0.0	-4.1	2.4	-6.5	-17.1
CCOc1ccc(S(=O)(=O)N2CCCC(C(=O)NCc3ccncc3)C2)cc1Cl (centres undefined)	-1.4	7.2	13.3	-3.9	-31.4*
O=c1cc(-c2ccccc2)n2c(SCc3cccc([N+](=O)[O-])c3)nnc2[nH]1	0.4	2.2	-3.0	-4.0	·
O=C(CSc1nc2ncccc2[nH]1)NCCc1ccccc1	1.3	4.5	0.0	-7.2	-38.9*
Cc1cccc2sc(N(CCCN(C)C)C(=O)c3ccc(Cl)s3)nc12	0.3	-6.9	36.7*!	-2.9	-0.8
Cc1ccccc1Nc1nnc(SCC(=O)NCc2cccs2)s1	0.3	4.0	-0.2	-8.4	-40.7*
COc1ccc(NC(=O)c2cccc(N3C(=O)C4C5C=CC(C6CC56)C4C3=O)c2)c(OC)c1 (centres undefined)	-0.1	8.0	4.0	2.8	-38.7*
Cc1cccc(CCNC(=O)c2cc3c(=O)n(C)c4ccccc4c3n2C)c1	0.1	6.3	2.5	3.0	8.9
COc1ccccc1NC(=O)C1=C(C)Nc2nc(CCCO)nn2C1c1cccc(O)c1 (centres undefined)	0.7	2.2	0.6	-0.6	10.5
CCCCOc1ccc(C(=O)NCC(=O)NCCOc2ccc(C)cc2)cc1	-0.6	32.3*	2.5	-0.2	19.2
Cc1ccc(C(=O)NCC(=O)Nc2ncccc2C)s1	-0.2	-4.3	0.1	3.6	0.6
Cc1sc2nc(CN3CCCC3)nc(N3CCN(S(=O)(=O)c4cccs4)CC3)c2c1C	-0.1	-16.4	2.2	1.9	-6.0
Cn1cccc1/C=C(\C#N)C(N)=S	0.7	0.1	1.1	-0.9	17.1
O=[N+]([O-])c1ccccc1-c1ccc(CN2CCN(c3ccccc3)CC2)o1	0.2	-5.3	0.3	-8.8	-32.6*
CC(=O)c1ccc(N2CCN(S(=O)(=O)c3ccc4c(c3)CC(C)N4C(C)=O)CC2)cc1 (centres undefined)	-0.3	-7.7	10.6	-4.1	-47.9*
CN(C)CCCN(C(=O)COc1ccccc1)c1nc2c(F)cccc2s1	0.9	31.9*	1.3	3.4	24.4
COc1cc(/C=C/C(=O)OCC(=O)Nc2cc(C)on2)ccc1OCC#N	0.1	3.2	7.7	9.0	15.1
CN1CCN(S(=O)(=O)c2ccc(N(C)Cc3cccs3)nc2)CC1	-0.5	4.2	5.7	-10.3	-38.1*
CC(=O)N1CCN(C(=O)CSc2cc(C)c(Br)cc2C)CC1	1.0	6.3	1.2	15.5	1.2
C=C(C)CN1CCN(c2c(CCC#N)c(C)c(C#N)c3nc4ccccc4n23)CC1	-1.3	1.9	-0.8	-1.9	-38.5*
Cc1ccc(CN2CCN(CC(=O)NC(C)CCc3ccccc3)C2=O)cc1 (centres undefined)	-1.2	18.6	5.2	·	-2.1
SMILES	TRHR agonist	TRHR enhancer	D1 agonist	D1 potentiator	D1 antagonist
CCN1CCN(CCNC(=O)c2ccc3c(c2)N(Cc2cccc(Cl)c2)C(=O)c2ccccc2S3=O)CC1 (centres undefined)	3.6	11.9	1.3	-2.2	10.7
CCCNC(=O)CSc1ccc(S(=O)(=O)N2CCCCC2)cn1	-0.2	-1.0	2.3	-1.3	-11.3
Cc1cccc(N(C)S(=O)(=O)c2cc3[nH]c(=O)c(=O)[nH]c3cc2C)c1	0.5	13.2	0.1	-1.6	1.2
O=C(NCc1ccccc1)c1ccc(C2SCC(=O)N2Cc2ccccc2)cc1 (centres undefined)	-0.3	-4.0	34.1*	-4.7	-0.2
NC(=O)CN1C(=O)NC(c2ccccc2)(c2ccccc2)C1=O	0.5	1.2	1.7	-3.8	-6.0
CC(=O)Nc1ccc(S(=O)(=O)N2CCSC2c2ccco2)cc1 (centres undefined)	0.8	0.8	3.7	-5.5	0.9
Cc1cc(Cl)ccc1NC(=O)CN1C(=O)CSc2ccc(S(=O)(=O)N(C)C)cc21	-0.5	-6.0	2.7	-2.1	-9.2
